Bioassay records (PubChem BioAssay)
HCMV antiviral – human cytomegalovirus inhibition. activity change, negative = inhibition, % at 57.5 µM. HFF cells, HCMV-luciferase reporter, 72 h; stronger effect = lower value. 410,000 compounds, 4.5% hits. AID 1259415; in the data active means activity change below about -60%; inconclusive means no clear call, values can overlap the other calls; inactive means above about -39%
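Two compound doses tested in HFFs infected with HCMV-luciferase, MOI 1 PFU/cell, 72 h at 37C. Lysate luminescence read with OneGlo; data normalized against buffer-only and 10uM Salinomycin inhibitor controls.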
VACV Venus inh – inhibitors of vaccinia virus (Venus reporter); Vaccinia virus Venus reporter expression, fluorescence; Potency, µM (top dose mostly 36.5 µM), without a hit: top-dose activity change, negative = inhibition, hits mostly inhibitors; 330,000 compounds, 0.46% hits; AID 720580; calls by dose curve; tested in A549 cells; further: potency means the concentration at half of the fitted maximal effect; nearly all actives have a fitted effect of over 30% in size
Marburg entry inh – inhibitors of Marburg virus binding or cell entry. Marburg virus pseudotyped entry inhibition, cell reporter. Potency, µM (highest dose often 37.8 µM), for the others: at the highest dose activity change, negative = inhibition, usual class: inhibitors. 300,000 compounds, 1.8% hits; calls by dose curve; tested in HEK293 cells; further: potency means the concentration at half of the fitted maximal effect
VACV mCherry inh – vaccinia inhibition (mCherry reporter); Vaccinia virus mCherry reporter infection, fluorescence; Potency, µM (top dose mostly 36.5 µM), without a hit: at the highest dose activity change, negative = inhibition, usual class: inhibitors; 310,000 compounds, 0.63% hits; AID 720579; calls by dose curve; tested in A549 cells; further: potency means the concentration at half of the fitted maximal effect; nearly all actives have a fitted effect of over 35% in size
FMDV antiviral – antivirals against foot and mouth disease virus | FMDV antiviral cell-based qHTS | Potency, µM (series often up to 57.9 µM), without a hit: top-dose activity change, negative = inhibition, usual class: inhibitors | 410,000 compounds, 1.2% hits; calls by dose curve; tested in HEK293T cells; further: read-out not given here; potency means the concentration at half of the fitted maximal effect; nearly all actives have a fitted effect of over 45% in size
Lassa entry inh – inhibitors of Lassa virus binding or cell entry. Lassa virus pseudotype entry inhibition, cell reporter. AID 540256. 300,000 compounds, 1.2% hits. Potency, µM (highest dose often 37.9 µM), for inactives: top-dose activity change, negative = inhibition, hits mostly inhibitors; calls by dose curve; tested in HEK293 cells; further: potency means the concentration at half of the fitted maximal effect; nearly all actives have a fitted effect of over 50% in size
An asterisk follows results filed as active; i = inactive; ? = inconclusive; . = no result given; [ ] = remark or other dose. The list is not random: actives were taken first. Their share in the collection is about 6.5%. On the % scale 0 is the no-effect control and ±100 the full control effect.

SMILES | HCMV antiviral | VACV Venus inh | Marburg entry inh | VACV mCherry inh | FMDV antiviral | Lassa entry inh
CC(=O)N1CCC[C@H]1C(=O)NCC1Cc2cc(-c3cnccn3)cc(Cl)c2O1 (stereo partly specified) | . | 2.1% | . | -9.7% | 2.5% | .
COCCn1c(SCC(=O)Nc2ccc(F)c(Cl)c2)nc2c(oc3ccccc32)c1=O | -79.7* | -21.7% | 11.6%[46.1 µM] | ? | -2.2% | .
CCCC(=O)Nc1cc(C)c(NC(=O)c2ccncc2)cn1 | -4.8 | -3.7% | 3.3% | -12.6% | 6.7% | 2.82µM*
O=C(NCCc1ccc(Cl)cc1)C1CCC(=O)N(C2CCCCCC2)C1 (stereo unspecified) | -61.2* | -11.6% | -6.0%[46.1 µM] | i | -5.7% | 4.9%[46.1 µM]
C#CCCCO/N=C1/C[C@@H](O)[C@@H](O)[C@@H]2[C@@H]3C(=O)N(C(C)(C)C)C(=O)[C@H]3CC[C@H]12 | . | . | 11.8%[14.2 µM] | . | . | .
O=C(CNC(=O)c1ccccc1)NCC(=O)OCC(=O)c1ccc2ccccc2c1 | . | -16.1% | . | -10.1% | . | .
COc1cccc(C(=O)/C=C/Nc2ccc(S(=O)(=O)Nc3cccc(C(C)=O)c3)cc2)c1 | -35.1 | ? | ? | . | -22.9% | ?
Cc1c(C(=O)N(C)C)sc2c1c(=O)n(-c1ccccc1C(F)(F)F)c(=O)n2Cc1ccccc1C#N | 3.9 | 2.0% | . | -7.7% | -17.2% | -3.0%[46.1 µM]
CCOc1ccc(CN(C)C(=O)c2ccc(S(=O)(=O)N(C)c3ccccc3OC)cc2)cc1 | ? | . | . | . | 22.4µM* | .
O=C(NCC1CCCO1)C(=Cc1cccc([N+](=O)[O-])c1)C(=O)NCC1CCCO1 (stereo unspecified) | -98.5* | ? | 11.6µM* | 12.6µM* | ? | ?
CCN1C(=O)NC(=O)/C(=C\c2cn(CC(=O)N3CCCC3)c3ccccc23)C1=O | -25.9 | -5.4% | 2.5%[46.1 µM] | -3.8% | -8.7% | 8.6%
CCN(c1ccccc1)c1nc(=O)c2cccnc2s1 | -39.4 | . | . | . | 23.0% | .
O=S(=O)(N(Cc1ccccc1)[C@@H](CO)Cc1ccccc1)N(Cc1ccccc1)[C@@H](CO)Cc1ccccc1 | 5.2 | -26.6% | . | -5.5% | -24.7% | .
COc1ccc(N(C(=O)c2ccco2)C(C(=O)NC2CCCC2)c2cccs2)c(OC)c1 (stereo unspecified) | -10.8 | 2.7% | -26.1%[46.1 µM] | i | 3.8% | ?
Cc1nc2ccc(NC(=O)c3ccc(C)c(S(=O)(=O)N4CCOCC4)c3)cc2s1 | -71.8* | . | . | . | ? | .
C[C@@H]1CN([C@H](C)CO)C(=O)c2cc(NC(=O)Nc3ccc(C(F)(F)F)cc3)ccc2O[C@H]1CN(C)S(=O)(=O)c1ccc(Cl)cc1 | -76.0* | -25.9% | . | -8.7% | -20.7% | .
Cc1cccc(-c2nc(SCCCOc3ccccc3Cl)n3[nH]c(=O)cc3n2)c1 | 51.9 | 4.2% | . | -8.2% | 8.1% | 6.2%[46.1 µM]
CC(C)(C)c1nn(-c2ccccc2)c2[nH]c(=O)c(CNc3ccc4c(c3)OCCO4)cc12 | -61.6* | -9.0% | -2.6% | i | . | 19.9%
CC1(C)C=Cc2c(c3c(c4c(=O)c(-c5ccc(O)cc5)coc24)OC(C)(C)CC3)O1 | -19.7 | -25.1% | . | -29.3% | ? | .
CCOc1ccc(S(=O)(=O)Nc2cnc3ccccc3c2)cc1 | -79.4* | -4.7% | -28.3%[46.1 µM] | ? | -9.4% | ?
O=C(c1cccnc1)N1C[C@H]2[C@@H](c3ccccc31)[C@@H](CO)N2C(=O)Nc1ccccc1Cl | 0.0 | . | . | . | . | .
CCOc1ccc(C(=O)Nc2ccc3nc(Nc4cccc(C(F)(F)F)c4)cc(C)c3c2)cc1OCC | -62.5* | -5.7% | . | 2.9% | 0.0% | -0.2%[46.1 µM]
CCCNC(=O)OC[C@H]1O[C@H](CCO/N=C2\C[C@@H](O)[C@@H](O)[C@@H]3[C@@H]4C(=O)N(CC)C(=O)[C@@H]4CC[C@@H]23)C=C[C@@H]1Oc1ccc(OC)cc1 | . | . | 0.3%[14.2 µM] | . | . | .
Cc1cc(C(=O)OC(C)C(=O)Nc2nc(-c3ccccc3)cs2)c(C)o1 (stereo unspecified) | -8.3 | 22.2% | ? | 10.6% | . | 13µM*
Cn1c2ccccc2c(=O)c2c(=O)n(C3CCCCC3)c(-c3ccco3)nc21 | -63.4* | -15.2% | ? | -7.8% | -28.1% | 4.0%
SMILES | HCMV antiviral | VACV Venus inh | Marburg entry inh | VACV mCherry inh | FMDV antiviral | Lassa entry inh
CC(=O)Oc1cccc(N2C(=O)c3cccc4c([N+](=O)[O-])ccc(c34)C2=O)c1 | -93.7* | . | . | . | -10.8% | .
CCC1(C)Cc2nc3[nH]c(=S)n(-c4ccccc4)c(=O)c3cc2CO1 (stereo unspecified) | -63.0* | 4.6% | -0.7% | -10.5% | -29.2% | -2.1%
Cc1cc(C)nc(/N=C(\N)Nc2ccccc2-c2ccccc2)n1 | ? | -29.7% | ? | ? | 17.8µM* | -19.7%
Cc1cccc(C(=O)Nc2sc(C)c(-c3ccccc3)c2C#N)c1 | 13.0 | -19.9% | ? | -5.0% | -23.8% | ?
CC(=O)Cc1nsc(NC(=O)c2ccccc2)n1 | -64.3* | 6.2% | -1.6% | . | 49.1% | 18.0%
O=C(O)c1cc(O)c2c(c1)[C@@H]([C@H]1c3cc(C(=O)O)cc(O)c3C(=O)c3c(O[C@@H]4O[C@H](CO)[C@@H](O)[C@H](O)[C@H]4O)cccc31)c1cccc(OC3O[C@H](CO)[C@@H](O)[C@H](O)[C@H]3O)c1C2=O (stereo partly specified) | -5.4 | -18.8% | . | i | -11.2% | .
c1ccc2c(C(c3c[nH]c4ccccc34)c3c[nH]c4ccccc34)c[nH]c2c1 | . | -18.1% | . | -10.8% | . | .
O=C(NCCc1ccccc1)c1cnc2sc(N3CCCCCC3)nn2c1=O | 19.5 | -13.3% | . | i | ? | 29.7%[46.1 µM]
COc1ccc(N(CC(=O)Nc2ccccc2OC)S(=O)(=O)c2ccc(NC(C)=O)cc2)cc1 | ? | ? | ? | -25.7% | 0.0% | 3.16µM*
CCOCC(=O)Nc1ccc(-c2cn3c(C)csc3n2)cc1 | ? | -4.7% | . | -9.4% | 36.9% | 2.5%[46.1 µM]
Cn1c(=O)cc(SCC(=O)N2CCN(Cc3ccc4c(c3)OCO4)CC2)c2ccccc21 | 46.2 | . | 10.6% | . | -0.7% | ?
CCCCS(=O)(=O)c1oc(-c2ccc(F)cc2)nc1S(=O)(=O)c1ccc(C)cc1 | -99.9* | -9.9%[7.34 µM] | 10µM* | -3.4%[7.34 µM] | 28.2µM* | ?
CN(c1ccccc1)c1nc(C#N)nc(N2CCOCC2)n1 | . | -28.4% | . | -14.6% | . | .
Cc1cc(N2CCN(c3ccccc3)CC2)nc2ccccc12 | 27.6 | . | . | . | 3.0% | .
COc1cc(OC)cc(C(=O)N(Cc2ccco2)Cc2cccs2)c1 | . | -20.7% | . | -9.6% | . | .
O=C1C(n2ccc3ccccc32)c2ccccc2N1Cc1ccc(C(F)(F)F)cc1 (stereo unspecified) | 21.3 | . | . | . | . | .
Cc1cc(C)nc(Sc2ncnc3sc4c(c23)CCC4)n1 | -70.8* | . | 3.4% | . | -18.8% | 8.7%
O=C(NCc1ccco1)c1csc2c1CCCC2 | -64.8* | -9.4% | -0.2%[46.1 µM] | -13.3% | 15.9% | 8.1%
O=C(CCl)N(CCc1ccccc1)CCc1ccccc1 | -99.5* | -9.6% | ? | i | 28.2µM* | ?
CC(C)C1CCN(C(=O)C2CCC(=O)N(CCc3ccc(Cl)cc3)C2)CC1 (stereo unspecified) | -63.9* | -22.8% | 5.7% | -5.5% | ? | -18.0%
O=C(NCc1cc(C(F)(F)F)ccc1Cl)c1cccc2c1C(=O)c1ccc(N3CCC(N4CCCCC4)CC3)cc1S2(=O)=O | -101.3* | ? | . | ? | 0.0% | .
CCCCC(C(=O)NC1CCCC1)N(Cc1ccccc1)C(=O)c1snc(C(N)=O)c1N (stereo unspecified) | -60.8* | -4.0% | ? | i | -14.3% | ?
C=CC[C@@H](CC(=O)N(CCO)Cc1ccccc1)C(=O)N[C@@H](COC(=O)[C@H](CC=C)CC(=O)OC(C)(C)C)Cc1c[nH]c2ccccc12 | -24.7 | 11.2µM* | . | ? | -24.7% | .
CCOCCc1nn2c(=O)cc(COC(=O)c3ccccc3NC(=O)CC(C)C)nc2s1 | 15.4 | -2.6% | . | -9.0% | -23.4% | -2.2%[46.1 µM]
